We go through eight compounds from PubChem BioAssay (EPA / NIEHS).

Molecules are shown by their SMILES. The source made the active and inactive calls. The calls were made as follows: active = hit-call score of the fitted dose curve at least 0.9, where 1 is the maximum; inactive = score below 0.9.

A short description of assay [1]: APR_HepG2_NuclearSize_24hr: Apredica 24-hour HepG2 Assay for Nuclear Size (AID 2282907). As to conditions: high-content imaging, actives raise or lower the signal. In outline:
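Nuclear size is measured by fluorescence high-content imaging of Hoechst-labelled HepG2 nuclei after 24 hr of treatment (0.39–200 uM, 0.5% DMSO). Cells are fixed in 3.7% formaldehyde before staining, and DMSO serves as the baseline for bidirectional curve fitting.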

Assay [2] can be described thus: APR_HepG2_CellLoss_24hr: Apredica 24-hour HepG2 Assay for Cell Loss (AID 2282908).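 As to AC50: fit in both directions so a hit may be cell loss or gain.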 The settings on record: high-content imaging. An outline of the steps:
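Nuclear count serves as the viability measure: treated cells are fixed, permeabilized and labelled with Hoechst 33342, and six images per well are analysed to identify valid nuclei. Doses span 0.39–200 uM, and activity in either direction is scored against DMSO.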

Assay [3] in a line: APR_HepG2_MicrotubuleCSK_24hr: Apredica 24-hour HepG2 Assay for Microtubule CSK Stabilty (AID 2282909). The settings on record: HepG2 microtubule cytoskeleton imaging, actives raise or lower the signal. In outline:
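Compounds were applied to HepG2 cells for 24 hours across 0.39–200 uM in duplicate, with final DMSO at 0.5% v/v. Fixed, permeabilized cells were labeled for alpha-tubulin and nuclei, and tubulin fluorescence was quantified by imaging, fitted bidirectionally against DMSO.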

A short description of assay [4]: APR_HepG2_MitoticArrest_24hr: Apredica 24-hour HepG2 Assay for Mitotic Arrest (AID 2282910). The settings on record: high-content imaging, actives raise or lower the signal. An outline of the steps:
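HepG2, 24 hr dosing, 0.39–200 uM, 0.5% DMSO final. Formaldehyde-fixed, Triton-permeabilised, anti-phospho-histone H3 plus Hoechst. ArrayScan imaging at 20x; bidirectional fit vs DMSO baseline.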

Assay [5] can be described thus: APR_HepG2_MitoMembPot_24hr: Apredica 24-hour HepG2 Assay for Mitochondrial Membrane Potential (AID 2282911). As to conditions: imaging, actives raise or lower the signal. An outline of the steps:
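HepG2 cells exposed 24 h to 0.39–200 uM compounds in duplicate, 0.5% v/v DMSO final. MitoTracker Red CMXRos 250 nM loaded 30 min before formaldehyde fixation; high-content imaging at 20x, bidirectional fit versus DMSO.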

A short description of assay [6]: APR_HepG2_MitoMass_24hr: Apredica 24-hour HepG2 Assay for Mitochondrial Mass (AID 2282912). The settings on record: high-content imaging, actives raise or lower the signal. In outline:
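After 24 hr of treatment at 0.39 to 200 uM, HepG2 cells take up 250 nM MitoTracker Red CMXRos for 30 min and are then fixed with 3.7% formaldehyde. Per-well images are quantified, and any change in either direction is scored against solvent.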

Assay [7] in a line: APR_HepG2_CellCycleArrest_72hr: Apredica 72-hour HepG2 Assay for Cell Cycle Arrest (AID 2282914). As to conditions: high-content imaging, actives raise or lower the signal. An outline of the steps:
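HepG2 cells exposed 72 h in duplicate to 0.39–200 uM compound, 0.5% DMSO final. Formaldehyde-fixed, Hoechst 33342-stained nuclei imaged at 20x, six fields per well; DNA content per valid cell quantified by cell-cycle image analysis, bidirectional fit versus DMSO.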

A short description of assay [8]: APR_HepG2_CellLoss_72hr: Apredica 72-hour HepG2 Assay for Cell Loss (AID 2282915). The settings on record: high-content imaging. An outline of the steps: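 HepG2 cells exposed 72 h to compound at 0.39–200 uM (10 concentrations, duplicate) in 0.5% DMSO. Fixed with 3.7% formaldehyde and Hoechst 33342-stained. Imaged at 20x; nuclear count gives cell number, fitted bidirectionally versus DMSO.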

The nature of assay [9]: APR_HepG2_P-H2AX_72hr: Apredica 72-hour HepG2 Assay for H2AX Phosphorylation (AID 2282916).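 Also: phospho-histone H2A.x immunostain intensity per cell marking DNA damage.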 As to conditions: imaging, actives raise or lower the signal. In outline: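 Human hepatoma HepG2 cells are dosed across ten concentrations (0.39 to 200 uM, 0.5% v/v DMSO) and incubated 72 hr. Phospho-histone H2A.x is then detected by antibody staining alongside c-Jun and Hoechst, and quantified by automated fluorescence imaging.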

Assay [10] in a line: APR_HepG2_MitoMembPot_72hr: Apredica 72-hour HepG2 Assay for Mitochondrial Membrane Potential (AID 2282917). As to conditions: imaging, actives raise or lower the signal. In outline: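 HepG2 cells dosed 72 hr with compound at 0.39–200 uM in duplicate, 0.5% v/v DMSO final. Mitochondria stained with 250 nM MitoTracker Red CMXRos for 30 min before formaldehyde fixation, imaged by high-content fluorescence; bidirectional fit versus DMSO.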

Assay [11] in a line: APR_HepG2_MitoticArrest_72hr: Apredica 72-hour HepG2 Assay for Mitotic Arrest (AID 2282918). As to conditions: high-content imaging, actives raise or lower the signal. In outline: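 HepG2 cells treated 72 h at 0.39–200 uM, 0.5% DMSO final; formaldehyde-fixed, stained with Hoechst 33342 and phospho-histone H3 antibody, imaged by high-content fluorescence; bidirectional fit versus DMSO.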

Assay [12] is described as follows: APR_HepG2_MicrotubuleCSK_72hr: Apredica 72-hour HepG2 Assay for Microtubule CSK Stabilty (AID 2282919). As to conditions: HepG2 microtubule cytoskeleton, high-content imaging, actives raise or lower the signal. In outline: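 HepG2, 72 hr cmpd exposure, 0.39–200 uM (10 pts, duplicate), 0.5% DMSO. 3.7% formaldehyde fix, 0.5% Triton perm, anti-alpha-tubulin/Cy5 plus Hoechst. HCS fluorescence intensity; bidirectional fit vs DMSO baseline; taxol as positive control.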

The nature of assay [13]: APR_HepG2_P-H2AX_24hr: Apredica 24-hour HepG2 Assay for H2AX Phosphorylation (AID 2282920). As to conditions: high-content imaging, actives raise or lower the signal. In outline:
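HepG2 cells dosed 24 h at 0.39–200 uM (10 points, duplicate, 0.5% DMSO final). Formaldehyde-fixed and permeabilized, then immunostained for phospho-H2A.x with Hoechst. Fluorescence quantified by high-content imaging, fitted bidirectionally versus DMSO.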

A short description of assay [14]: APR_HepG2_StressKinase_72hr: Apredica 72-hour HepG2 Assay for Stress Kinase (AID 2282921). The settings on record: HepG2 stress kinase (phospho-c-Jun) imaging, actives raise or lower the signal. An outline of the steps: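 After a 72 h compound treatment spanning 0.39 to 200 uM, formaldehyde-fixed cells are labelled for phosphorylated c-Jun and nuclei, imaged by automated fluorescence microscopy, and activity is fitted in both directions relative to DMSO controls.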

Assay [15] in a line: APR_HepG2_MitoMass_72hr: Apredica 72-hour HepG2 Assay for Mitochondrial Mass (AID 2282924).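 Also: MitoTracker Red CMXRos stain intensity per cell imaged as mitochondrial mass.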 The settings on record: high-content imaging, actives raise or lower the signal. In outline:
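Read-out: MitoTracker Red fluorescence intensity from automated imaging (20x, six fields per well) in human HepG2 liver cells. Dosing ran 72 hr, 0.39–200 uM, 0.5% DMSO; bidirectional curve fitting versus DMSO baseline.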

Assay [16] is described as follows: APR_HepG2_NuclearSize_72hr: Apredica 72-hour HepG2 Assay for Nuclear Size (AID 2282925). The settings on record: high-content imaging, actives raise or lower the signal. In outline: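 Read-out: nuclear diameter from Hoechst 33342 images (ArrayScan, 20x, six fields/well), via cell-cycle image analysis. HepG2 were dosed 0.39–200 uM for 72 hr in 0.5% DMSO. Bidirectional fit relative to DMSO.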

Assay [17] is described as follows: APR_HepG2_p53Act_24hr: Apredica 24-hour HepG2 Assay for p53 Activation (AID 2282913).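 Also: p53 protein immunofluorescence averaged per cell in HepG2 with Hoechst nuclei.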 The settings on record: high-content imaging, actives raise or lower the signal. In outline: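 HepG2 cells exposed 24 h to compounds at 0.39–200 uM in duplicate, 0.5% v/v DMSO final; fixed, permeabilized, stained with anti-p53 antibody and Hoechst 33342; fluorescence imaging; bidirectional curve fit versus DMSO.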

Assay [18] can be described thus: APR_HepG2_StressKinase_24hr: Apredica 24-hour HepG2 Assay for Stress Kinase (AID 2282922). The settings on record: HepG2 stress kinase (phospho-c-Jun) imaging, actives raise or lower the signal. In outline: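 Read-out: phospho-c-Jun immunofluorescence (Cy3 secondary) quantified by high-content imaging at 20x, nuclei defined by Hoechst 33342. Human HepG2 liver cells dosed 24 hr, 0.39–200 uM, DMSO 0.5% v/v; gain or loss of signal fitted relative to DMSO.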

A short description of assay [19]: APR_HepG2_p53Act_72hr: Apredica 72-hour HepG2 Assay for p53 Activation (AID 2282923).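 Also: average cellular p53 protein immunofluorescence intensity in HepG2 cells.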 The settings on record: high-content imaging, actives raise or lower the signal. In outline: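 Imaging-based endpoint: after 72 hr compound exposure (up to 200 uM, 0.5% DMSO), fixed and permeabilized monolayers were labelled with anti-p53 antibody and imaged; signal change in either direction was fitted relative to DMSO controls.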

For `CCc1cccc(CC)c1N(COC)C(=O)CCl`, the compound was classed as inactive in [1], in assay [5], in assay [6], in assay [7], in [9] and in [11]. Moreover, the call in [12], in assay [14], in assay [15] and in assay [16] was inactive. Further, the AC50 in assay [2] is 92.5 µM (active); in assay [3] it was 55.7 µM (active); in assay [4], 62.4 µM (active); in assay [8], 17.2 µM (active); in assay [10], 31.1 µM (active); in assay [13], 70.7 µM (active).

Consider `CCOP(=S)(OCC)Oc1ccc2c(C)c(Cl)c(=O)oc2c1`, for which the call in assay [1], in assay [2], in assay [3], in assay [5], in assay [6] and in assay [17] was inactive. Also, the call in assay [7], in assay [10], in assay [13], in [14], in assay [18] and in [19] was inactive. For the same compound, the compound was called inactive in [15] and in [16]. In addition, the AC50 in [4] is 114 µM (active); in assay [8], 49.1 µM (active); in [9] it was 100 µM (active); in assay [11], 93.2 µM (active); in assay [12] it was 40.5 µM (active).

For the compound `COP(=O)(NC(C)=O)SC` (stereo unspecified), the result in [1], in [2], in assay [3], in assay [4], in assay [5] and in assay [17] was inactive. For the same compound, the call in assay [7], in assay [8], in [9], in assay [10], in assay [11] and in [12] was inactive. Also, the outcome in [13], in assay [14], in assay [18], in assay [19], in assay [15] and in [16] was inactive.

Regarding `CON=C(C(=O)OC)c1ccccc1CON=C(C)c1cccc(C(F)(F)F)c1`, the compound was classed as inactive in assay [1], in assay [2], in assay [3], in assay [4], in assay [17] and in [7]. Also, the result in assay [9], in [10], in assay [11], in assay [13], in assay [14] and in [19] was inactive. For the same compound, the call in assay [15] and in assay [16] was inactive. Also, the AC50 was 1.07 µM (active) in [5], 3.36 µM (active) in assay [8] and 0.309 µM (active) in assay [12].

`CN(C)C(=O)Nc1cccc(C(F)(F)F)c1`: the compound was classed as inactive in assay [1], in assay [2], in assay [3], in assay [4], in [5] and in assay [17]. Also, the result in [7], in [8], in [9], in [10], in assay [11] and in assay [12] was inactive. Besides, the outcome in assay [13], in assay [14], in assay [18], in assay [19], in assay [15] and in assay [16] was inactive.

As to `CC(C)[C@H](C(=O)O[C@H](C#N)c1cccc(Oc2ccccc2)c1)c1ccc(Cl)cc1`, the compound was called inactive in assay [1], in assay [2], in assay [3], in assay [4], in [5] and in assay [17]. For the same compound, the outcome in assay [7], in [8], in assay [9], in [10], in assay [11] and in assay [12] was inactive. For the same compound, the compound was called inactive in [13], in [14], in assay [19], in [15] and in assay [16].

For `Nc1c(Cl)cc([N+](=O)[O-])cc1Cl`, the outcome in assay [1], in assay [2], in assay [3], in assay [4], in assay [5] and in [7] was inactive. Moreover, the compound was called inactive in [9], in [10], in [11], in assay [12], in assay [13] and in assay [14]. For the same compound, the compound was classed as inactive in [15] and in [16]. Moreover, the AC50 in assay [8] was 95.3 µM (active).

For `O=C(O)c1cc(Oc2ccc(C(F)(F)F)cc2Cl)ccc1[N+](=O)[O-]`, the result in assay [1], in assay [2], in [3], in [4], in assay [5] and in [7] was inactive. In addition, the compound was called inactive in assay [8], in assay [9], in [10], in [11], in assay [12] and in assay [13]. The outcome in [14], in assay [18], in assay [15] and in [16] was inactive.
